TR SRC2 fluor cs: Total Fluorescence Counterscreen for Inhibitors of the Interaction of Thyroid Hormone Receptor and Steroid Receptor Coregulator 2; TRb/SRC2 Texas Red total fluorescence interference; Potency, µM (series often up to 106 µM), for the others: at the top dose fluorescence change, negative = quenching; hit rate 0.29% among 280,000; AID 1479, 2009; active = well fitted curve in either direction with a large enough effect; inconclusive = small, poorly fitted or top-dose-only effect
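Human TRβ ligand-binding domain (0.6 uM) and Texas Red SRC2 peptide (20 nM) in Tris buffer with 1 uM T3 and 5% DMSO were incubated with pinned compound for 5 hr at ambient temperature. Total fluorescence was computed as S + 2P (555/632 nm).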
VDR inhibitor: Inhibitors of the vitamin D receptor (VDR): qHTS | Vitamin D3 receptor (Homo sapiens), P11473 | Potency, µM, without a hit: max response, negative = inhibition, most hits filed as inhibitors | hit rate 0.93% among 400,000 | VDR-SRC2-3 peptide fluorescence polarization, 2 h
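Fluorescence polarization assay measuring small-molecule disruption of VDR binding to the coregulator peptide SRC2-3. Compounds were pin-transferred (23 nl) into the reagent mix and incubated 2 h at room temperature before reading.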
TRb SRC2 PPI: qHTS for Inhibitors of the Interaction of Thyroid Hormone Receptor and Steroid Receptor Coregulator 2. hit rate 0.065% among 280,000. AID 1469, 2008. TRbeta-SRC2 peptide binding, fluorescence polarization; receptor liganded with 1 µM T3. Thyroid hormone receptor beta (Homo sapiens), P10828. Potency, µM (series often up to 106 µM), for the others: top-dose activity change, negative = inhibition, usual class: inhibitors;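 note: plate controls were bound peptide for no effect and peptide without receptor for full effect; nearly all actives have a fitted effect of over 50% in size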
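Compounds were added to 0.6 uM TRb ligand-binding domain and 20 nM Texas Red-labeled SRC2 peptide in Tris buffer containing 1 uM T3, incubated 5 hr at ambient temperature, then read by fluorescence polarization.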
RGS12 GoLoco inh: qHTS Assay for Inhibitors of RGS12 GoLoco Motif Activity (Red Fluorophore); Potency, µM (series often up to 61.6 µM), inactives show at the highest dose activity, negative = inhibition, hits mostly inhibitors; hit rate 0.44% among 230,000; Gai1:RGS12 GoLoco peptide FP, rhodamine, 10 min; AID 880, 2007; Guanine nucleotide-binding protein G(i) subunit alpha-1 (Homo sapiens), P63096; active = well fitted inhibition curve with a large enough effect, not every such curve was filed as active; inactive = no such curve, though single readings can be large or run the other way; note: nearly all actives have a fitted effect of over 30% in size
GCN5L2 inh: qHTS Assay for Inhibitors of GCN5L2 | GCN5L2 HAT assay, ThioGlo1 CoA-SH fluorescence | Potency, µM (doses to about 58.9 µM), for inactives: at the top dose activity change, negative = inhibition, usual class: inhibitors | hit rate 0.21% among 390,000
Target sequence (Q92830 whole entry, looked up): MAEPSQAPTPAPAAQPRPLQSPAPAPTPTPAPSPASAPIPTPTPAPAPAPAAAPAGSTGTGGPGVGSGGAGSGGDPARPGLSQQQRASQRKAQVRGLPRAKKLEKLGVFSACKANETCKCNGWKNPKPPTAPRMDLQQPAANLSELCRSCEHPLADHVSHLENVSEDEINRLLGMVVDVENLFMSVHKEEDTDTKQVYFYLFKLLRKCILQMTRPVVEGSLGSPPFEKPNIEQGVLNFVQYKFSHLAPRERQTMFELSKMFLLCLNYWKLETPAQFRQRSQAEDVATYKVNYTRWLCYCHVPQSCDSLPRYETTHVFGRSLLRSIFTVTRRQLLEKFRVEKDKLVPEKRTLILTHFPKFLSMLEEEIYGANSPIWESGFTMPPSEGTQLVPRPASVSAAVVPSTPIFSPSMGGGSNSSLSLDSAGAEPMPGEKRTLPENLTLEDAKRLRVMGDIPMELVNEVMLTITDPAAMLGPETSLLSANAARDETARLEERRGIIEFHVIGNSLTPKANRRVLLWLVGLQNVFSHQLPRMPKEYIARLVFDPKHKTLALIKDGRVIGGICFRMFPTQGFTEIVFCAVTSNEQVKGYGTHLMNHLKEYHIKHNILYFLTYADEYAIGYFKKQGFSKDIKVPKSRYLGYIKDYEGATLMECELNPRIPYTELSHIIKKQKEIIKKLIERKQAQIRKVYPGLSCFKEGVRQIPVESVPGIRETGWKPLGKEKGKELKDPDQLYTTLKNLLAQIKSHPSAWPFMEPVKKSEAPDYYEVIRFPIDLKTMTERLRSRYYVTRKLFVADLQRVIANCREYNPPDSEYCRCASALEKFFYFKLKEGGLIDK
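Enzyme at 20nM final was mixed with library compounds for 15 min at room temperature. Peptide H3(1-25) at 75uM, acetyl-CoA at 70uM and ThioGlo1 at 50uM were then added. Plates were read immediately and after 20 min (Ex340nm/Em540nm).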
* = called active by the depositor; ! = a repeat was not active; [ ] = another dose, or the depositor's remark. The list is not random: actives were taken first. Their share in the collection is about 1.2%. Unless noted, calls come from the whole dose curve; as a rule, active = well fitted curve in the direction sought with a large enough effect; inconclusive = small, poorly fitted or top-dose-only effect, or another doubt; inactive = no such curve, though single readings can be large; an effect the other way counts as inactive or inconclusive. Unless noted, % is set by controls: 0 for no effect and ±100 for the full control effect; potency is the fitted concentration of half-maximal effect.

COc1ccc(S(=O)(=O)N2CCCC2)c(Cl)c1Cl was read as TR SRC2 fluor cs -1%, VDR inhibitor 15%, TRb SRC2 PPI -14%, RGS12 GoLoco inh -5% and GCN5L2 inh -17%.
Screening c1nc(NC2CCNCC2)c2cc(-c3ccoc3)ccc2n1 returned VDR inhibitor 20µM*, RGS12 GoLoco inh 13% and GCN5L2 inh 20µM*.
For O=C(O)C1=C/C(=C(/c2ccccc2)c2cc(C(=O)O)c(O)c3ccccc23)c2ccccc2C1=O the results were RGS12 GoLoco inh 0%[14.2 µM].
For Cc1ccc([N+](=O)[O-])cc1Nc1nc(N2CCCC2)nc(N2CCCC2)n1 the results were VDR inhibitor 79µM* and GCN5L2 inh -7%.
`CSCC[C@H](NC(=O)[C@H](Cc1ccccc1)NC[C@@H](NC[C@@H](N)CS)C(C)C)C(=O)O` gave TR SRC2 fluor cs 0%, VDR inhibitor 35µM*, TRb SRC2 PPI -3%, RGS12 GoLoco inh -25% and GCN5L2 inh 28%.
Screening CCC(=O)OC1(C)C(=O)C=C2C=C(CCCNC(=O)OC(C)(C)C)OC=C2C1=O (configuration not stated) returned TR SRC2 fluor cs -1%, VDR inhibitor 3%, TRb SRC2 PPI 12% and RGS12 GoLoco inh 3%.
Screening CC(C)(C)c1cc(CCC(=O)NN)cc(C(C)(C)C)c1O returned TR SRC2 fluor cs 0%, VDR inhibitor 12%, TRb SRC2 PPI -22%, RGS12 GoLoco inh 5% and GCN5L2 inh 1%.
Screening Cc1ccc(C(=O)Nc2nc(=O)n(C(=O)c3ccccc3Cl)s2)cc1 returned TR SRC2 fluor cs 0%, VDR inhibitor 18µM*, TRb SRC2 PPI -9%, RGS12 GoLoco inh 3% and GCN5L2 inh 2%.
For Cc1ccccc1-c1cc(Nc2ccccc2)ncn1 the results were VDR inhibitor inconclusive, RGS12 GoLoco inh 10% and GCN5L2 inh -10%.
`C=CC1=C(C(=O)O)N2C(=O)C(NC(=O)/C(=N\O)c3csc(N)n3)C2SC1` (configuration not stated) gave TR SRC2 fluor cs 0%, VDR inhibitor inconclusive, TRb SRC2 PPI -11%, RGS12 GoLoco inh -49% and GCN5L2 inh 9%.
`CCOc1cc(CNc2ccc(O)cc2)cc(Br)c1OCc1ccccc1` gave TR SRC2 fluor cs 8%[11.2 µM], VDR inhibitor -17%, TRb SRC2 PPI 2%[11.2 µM] and GCN5L2 inh -11%.
Cc1noc(C)c1-c1cncnc1N1CCN(C)CC1 was read as VDR inhibitor 32µM*, RGS12 GoLoco inh 5% and GCN5L2 inh -8%.
For CC(=O)Nc1nc(CC(C)C)cc(-c2ccco2)c1C#N the results were TR SRC2 fluor cs -2%, VDR inhibitor 0%, TRb SRC2 PPI -9% and RGS12 GoLoco inh 2.8µM*.
N#Cc1cc([N+](=O)[O-])c2sc(C(N)=O)[n+]([O-])c2c1 was read as VDR inhibitor 5% and GCN5L2 inh 0%.
Screening CCc1cc(=O)oc2c3c(cc(OCC(=O)NCCC(=O)O)c12)OC(C)(C)CC3 returned VDR inhibitor -8% and GCN5L2 inh inconclusive.
`O=C1c2ccccc2C(=O)C12OC2c1ccc(Cl)cc1Cl` (configuration not stated) gave TR SRC2 fluor cs inconclusive, VDR inhibitor 89µM*, TRb SRC2 PPI inconclusive, RGS12 GoLoco inh -1% and GCN5L2 inh 2%.
`O=Cc1ccc(B(O)O)cc1` gave TR SRC2 fluor cs -6%, VDR inhibitor -16%, TRb SRC2 PPI -2% and RGS12 GoLoco inh -3%.
For O=C(CNC(=O)c1nc[nH]c1C(=O)N1CCc2ccccc2C1)OCc1ccccc1 the results were VDR inhibitor 79µM* and GCN5L2 inh 4%.
`c1ccc(Nc2nc(-c3ccoc3)nc3ccccc23)cc1` gave VDR inhibitor 28µM*, RGS12 GoLoco inh 67% and GCN5L2 inh inconclusive.
N#Cc1c(-c2ccccc2)cc(-c2ccccc2)nc1SCC(O)CS(=O)(=O)Cc1ccc(Cl)cc1 (configuration not stated) was read as TR SRC2 fluor cs -6%, VDR inhibitor 28µM*, TRb SRC2 PPI 4% and GCN5L2 inh inconclusive.
`COc1ccc(C(=O)OCC[N+]2(C)CCOCC2)cc1` gave TR SRC2 fluor cs 2%, VDR inhibitor 12%, TRb SRC2 PPI 1%, RGS12 GoLoco inh 7.9µM* and GCN5L2 inh -15%.
NC(=O)C[N+]1(CC#CC(O)(c2ccccc2)c2ccccc2)CCCC1 was read as TR SRC2 fluor cs -5%, VDR inhibitor -10%, TRb SRC2 PPI 0%, RGS12 GoLoco inh 8.9µM* and GCN5L2 inh -22%.
Screening CCCn1c2ccccc2c2cnn(CC(=O)Nc3cc(OC)c(OC)c(OC)c3)c(=O)c21 returned TR SRC2 fluor cs 18µM*[quencher], VDR inhibitor -2%, TRb SRC2 PPI -8% and GCN5L2 inh -18%.
CCCCCCCCCCCCC/C=C/[C@@H](O)[C@@H](N)COP(=O)(O)O was read as TR SRC2 fluor cs 0%, VDR inhibitor -3%, TRb SRC2 PPI 5%, RGS12 GoLoco inh 22µM*! and GCN5L2 inh 13%.
`Cc1ccc(C(C[N+](=O)[O-])c2c(C)[nH]n(-c3ccccc3)c2=O)cc1` (configuration not stated) gave TR SRC2 fluor cs 3%, VDR inhibitor 45µM*, TRb SRC2 PPI -21%, RGS12 GoLoco inh -5% and GCN5L2 inh -2%.
CCC(Nc1ncnc2ccc(-c3c(C)noc3C)cc12)c1ccccc1 (configuration not stated) was read as TR SRC2 fluor cs -2% and TRb SRC2 PPI 9%.
For N#CC1=C2SCN(Cc3ccco3)CN2C(=O)CC1c1ccc(Cl)cc1 (configuration not stated) the results were TR SRC2 fluor cs -2%, VDR inhibitor inconclusive, TRb SRC2 PPI -2%, RGS12 GoLoco inh -8% and GCN5L2 inh -17%.
`Cc1[nH]n(-c2ccccc2)c(=O)c1C(c1ccccc1C(=O)O)c1c(C)[nH]n(-c2ccccc2)c1=O` gave TR SRC2 fluor cs 3%, VDR inhibitor -3%, TRb SRC2 PPI -4%, RGS12 GoLoco inh 1% and GCN5L2 inh -4%.
O=C(COc1cccc(NC(=O)c2cccc([N+](=O)[O-])c2)c1)c1ccc(F)cc1 was read as TR SRC2 fluor cs -7%, VDR inhibitor 15%, TRb SRC2 PPI 0%, RGS12 GoLoco inh 0% and GCN5L2 inh -11%.
`Cc1ccc(NC(=O)CSc2ccc(C(N)=O)cc2[N+](=O)[O-])cc1C` gave TR SRC2 fluor cs -6%, VDR inhibitor 22µM*, TRb SRC2 PPI 4%, RGS12 GoLoco inh 17% and GCN5L2 inh -4%.

Assay outcomes from PubChem BioAssay.
